Bioassay records as filed in PubChem BioAssay.
Shown are actives, neighbours in structure and some others; about 3.4% of the full set was active somewhere.
hcDAF-12 act: H. contortus DAF-12 nuclear receptor activators, primary screen, cell-based, luminescence, HEK293, lit1-tk-luc reporter; HEK293 hcDAF-12 lit1-tk-luc reporter; 0% DMSO, 100% Δ7-dafachronic acid; activation, % at 6.8 µM; 370,000 compounds, 1.4% hits;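 active means activation above the mean of all tested compounds plus 3 SD, cut at about 5.5% in these data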;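 further: 100% = response to 3 µM Δ7-dafachronic acid high control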
ssDAF-12 act: S. stercoralis DAF-12 nuclear receptor activators, primary screen, cell-based, luminescence, HEK293, GRIP1 co-expression, lit1-tk-luc. Nuclear hormone receptor DAF-12 (Strongyloides stercoralis). HEK293 ssDAF-12/GRIP1 lit1-tk-luc reporter; % of 3 µM dafachronic acid response. activation, % at 6.8 µM. 370,000 compounds, 1% hits;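 active means activation above the mean over all tested compounds plus 3 SD, cut at about 0.9% in these data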;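 further: 0% = DMSO-only wells and 100% = 3 µM delta7-dafachronic acid wells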
NF-kB neuron act: activators of NF-kB expression in neurons, primary screen, cell-based, HTS | human neuronal cells, NF-kB reporter expression; hits give high values | fold change at 12.5 µM | 190,000 compounds, 1.6% hits | AID 1239, 2008; in the data active means fold change above about 3.3
APP 5'UTR act: activators of APP 5'UTR luciferase reporter, primary screen, SH-SY5Y cells; SH-SY5Y APP 5'UTR luciferase reporter, luminescence; zero percent = DMSO vehicle wells; activation, % at 2 µM; 190,000 compounds, 1% hits;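 active means activation above a set limit, based on mean plus 3 SD of controls, cut at about 140% in these data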
hgDAF-12 ag: H. glycines DAF-12 receptor agonists, primary screen, cell-based, luminescence, HEK293, GAL4 fusion, UAS-luciferase | Nuclear hormone receptor DAF-12 (Heterodera glycines), GAL4 fusion | activation, % at 6.8 µM | HEK293 GAL4-hgDAF12 UAS-luciferase reporter, agonist luminescence; normalized to butyrate control | 370,000 compounds, 1.8% hits | AID 687014, 2013;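 active means activation above a cutoff set at the mean of all screened compounds plus 3 SD, cut at about 10% in these data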;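 further: 0% = DMSO wells and 100% = sodium butyrate wells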
* = called active by the depositor; . = no result shown.

SMILES	hcDAF-12 act	ssDAF-12 act	NF-kB neuron act	APP 5'UTR act	hgDAF-12 ag
CC(=NN1CCN(Cc2ccccc2Cl)CC1)c1ccc(O)cc1	2.4	-1.1	.	.	1.3
CCCCN1C(=O)N2Cc3cc(OC)ccc3C2CS1(=O)=O (centres undefined)	5.6*	-0.6	.	.	11.3*
CCCCNC(=O)C[C@@H]1C(=O)N(Cc2ccc(OC)cc2)C2=CCN(C(=O)OC(C)(C)C)C[C@]21C(=O)OCC	-1.6	-1.0	.	.	-1.4
CC1=CCC(C(=O)O)C(C(=O)Nc2nc3ccc(S(C)(=O)=O)cc3s2)C1 (centres undefined)	-0.9	-1.8	1.08	6.3	0.7
CC(C)(C)OC(=O)N/N=C\c1ccc(OC(=O)c2ccco2)cc1	6.2*	-0.3	2.41	37.5	11.3*
Cc1ccc(C)c(OCC(=O)O/N=C(\N)c2ccccn2)c1	1.6	-0.5	6.17*	111.9	5.3
Fc1ccc2c(Cl)c(-c3nnc(-c4cccs4)o3)sc2c1	1.5	-1.2	2.32	146.3*	5.0
CC(C)(C)NC(=S)NNC(=O)c1ccc2ncccc2c1	3.9	0.0	1.04	81.5	11.3*
COc1ccc(C(=O)N[C@H]2CC[C@@]34CCCN3C(=O)CCC[C@H]4[C@H]2C)cc1	-2.3	-1.8	.	.	-2.8
COc1ccc(OCc2cc(C(=O)NC3CCOCC3)no2)c2ccccc12	6.3*	-0.1	.	.	3.0
O=C(Nc1ccc(N2C(=O)CC3(CCCCC3)C2=O)c(Cl)c1)c1ccccn1	-0.6	-1.7	.	.	5.0
Cn1c(-c2ccccn2)[n+](C)c2ccccc21	0.3	-0.6	0.94	0.8	3.1
O=C(NNC(=O)c1cc2ccccc2o1)c1ccc(Cl)cc1	-1.7	-1.7	.	.	1.7
COc1cccc(CO[C@H]2C=C[C@@H](c3ccccc3)O[C@@H]2COC(C)=O)c1	1.4	-0.8	.	.	0.7
Cc1ccsc1/C=N/Nc1ncc(Cl)cc1Cl	3.5	0.1	2.4	.	11.2*
CCOC(=O)c1[nH]c(C)c(C(=O)c2ccc(C)cc2)c1C	0.9	-1.7	1.86	-94.9	2.1
CCOC(=O)C1=NOC(C(C)=O)(C(=O)NC2CCCC2)C1 (centres undefined)	-1.2	-1.0	.	.	1.4
O=C(OCc1csc(-c2ccccc2)n1)c1cccs1	1.7	-0.8	3.02	16.9	3.6
O=C(Cn1cnc2ccccc2c1=O)c1ccc2ccccc2c1	1.2	-0.4	2.51	1.0	10.1
Cc1cccc(-c2cccc3c4c([nH]c23)[C@@H]2C[C@H](N(C)C(=S)NCCc3ccccc3)[C@H]([C@H](C)O)CN2CC4)c1	-0.6	-1.8	.	.	4.6
CC(=O)Nc1ccc(C)cc1	-0.5	-1.8	.	.	-2.6
COc1ccc(NC(=O)N2CCCc3ccccc32)cc1OC	0.8	-0.2	.	.	-2.7
Cc1cc(C(=O)Nc2ccc(N3CCCCC3)cc2)no1	4.9	0.4	.	.	11.4*
CCOC(=O)c1[nH]c2c(c1C)C(=O)CC(c1ccco1)C2 (centres undefined)	-1.9	-0.3	6.41*	-95.8	-4.5
Cc1cccc(/C(N)=N/OC(=O)c2ccncc2)c1	2.7	0.4	.	.	15.7*
SMILES	hcDAF-12 act	ssDAF-12 act	NF-kB neuron act	APP 5'UTR act	hgDAF-12 ag
CC(C)Oc1ccccc1C1Nc2ccccc2C(=O)N1c1ccc2c(c1)OCCO2 (centres undefined)	5.0	0.0	4.56*	150.1*	10.2
CCCCCCCCN1C(=O)[C@@H](CC(=O)N2CCOCC2)C[C@@]2(C(=O)OC)C1=C[C@H](COCc1ccccc1)O[C@@H]2C	-1.1	-1.7	.	.	3.5
Nc1[nH]c(C(=O)c2ccccc2)c(-c2cccc3ccccc23)c1C(=O)c1cccs1	3.5	0.0	.	.	3.5
CCCc1cc(C(=O)Nc2nccs2)cs1	4.3	-0.5	6.71*	152.0*	12.0*
Cc1ccc(N2C(=O)c3ccc(N)cc3C2=O)cc1C	4.5	-1.1	3.72*	34.1	9.3
CCN(CCc1ccccc1)c1ccc2c(c1)C1CC2CCN1C(=O)OCc1ccccc1 (centres undefined)	0.1	1.6*	.	.	1.1
O=C(NCc1ccccc1)c1nc2ccccc2s1	0.9	-2.1	1.05	39.5	1.7
COC(=O)c1scc(C)c1NC(=O)C1CCCCC1	0.3	-0.2	1.15	3.6	-1.0
Cc1cccc2c(C(=O)O)c3cccc(C)c3nc12	5.2	1.3*	.	.	6.9
CCCCCCCCN1C(=O)[C@@H](CC(=O)N2CCCCC2)C[C@@]2(C(=O)OC)C1=C[C@H](COCc1ccccc1)O[C@@H]2C	5.8*	-0.6	.	.	1.5
O=C(CCn1nnc(-c2cccs2)n1)N1CCCC1	-1.0	-1.2	.	.	0.9
Cn1cccc1/C=N/NC(=O)c1ccccn1	1.7	0.0	.	.	11.6*
CC(C)(C)c1cc(C(=O)N2CCN(c3ncccn3)CC2)ccn1	0.4	-1.6	4.79*	3.8	2.7
COc1cc(/C=C(/C(=O)c2cccs2)c2nc3ccccc3[nH]2)ccc1O	1.7	-0.8	4.54*	42.5	10.8*
CCOc1cc(OCC)cc(C(=O)N2CCC[C@@H]2C(=O)N2CCC[C@@H]2C(=O)NCc2ccccc2Cl)c1	2.0	1.0*	.	.	3.5
Cc1ccsc1/C=N\NC(=O)c1cc(C(C)(C)C)[nH]n1	2.4	-0.7	2.17	84.6	10.8*
O=C(Nc1cc(-c2ccccc2)[nH]n1)c1ccccc1F	1.7	-0.7	.	.	12.3*
COc1ccc(N2CCN(CCNS(=O)(=O)c3ccc(Br)s3)CC2)cc1	-1.9	-2.2	.	.	2.7
CCOc1ccc(NC(=O)c2ccco2)c([N+](=O)[O-])c1	3.5	0.1	6.02*	98.6	9.2
O=C(Cn1cc(C(F)(F)F)ccc1=O)N1CCCc2ccccc21	0.7	0.2	.	.	-1.1
O=[N+]([O-])c1ccccc1NCc1c(O)ccc2ccccc12	6.3*	1.6*	.	.	-0.8
N#Cc1ccc(/C=C2\CC3(OC(=O)c4cccc(F)c4)CCCN2C3)cc1 (centres undefined)	-0.7	-1.6	.	.	1.9
OCC(O)/C=N/Nc1nc2ccccc2s1 (centres undefined)	3.8	-0.7	1.24	16.9	3.6
O=c1[nH]c(-c2ccncc2)nc2ccccc12	1.2	-0.4	1.47	-1.1	3.1
Cc1cc(C)c2cccc(NC(=S)NC(=O)c3ccccc3)c2n1	1.3	-0.5	1.29	11.9	-0.8
CCCN1CCN(CC(=O)Nc2nc3ccccc3s2)CC1	5.5	1.2*	.	.	1.6
Cc1ccc2cc(C#N)c(SCc3nnc(-c4ccccc4[N+](=O)[O-])o3)nc2c1	-2.9	-1.2	4.74*	27.7	5.5
